Experimental findings from PubChem BioAssay are described below.

Activity calls are given as the source filed them.

Assay [1] deals with Plasmodium falciparum Sir2 (PF13_0152, Sir2A). The experiment in a line: Plasmodium falciparum Sir2A binding compounds – biochemical, small-molecule microarray, 635 nm fluorescence, primary screen (AID 1098).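 Note: score merges spot fluorescence intensity with its signal-to-noise ratio.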 The settings on record: fluorescence 635 nm, higher = more signal.
A short description of assay [2]: probe aDKK1 binding to arrayed compounds – biochemical, biotinylated probe, 635/667 nm fluorescence, primary screen (AID 1099).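 Note: score merges 667nm spot fluorescence with signal to noise across triplicate slides.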 The settings on record: small-molecule microarray, higher = more signal.
Assay [3] in a line: probe aCHRDL2 binding to arrayed compounds – biochemical, biotinylated probe, 635/667 nm fluorescence, primary screen (AID 1100). Particulars: small-molecule microarray, higher = more signal.
The nature of assay [4]: change in splice reporter luminescence, either direction, cell-based, HEK293, spliceosome inhibition project, primary screen (AID 1101).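 Note: HEK293 cells carrying a splicing-competent luciferase reporter gene; test concentration not given here.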 Particulars: HEK293 splicing luciferase reporter, 24 h, higher = more signal, called active from +8 up or from −8 down.
Assay [5] has as its target Fibroblast growth factor 10 (Homo sapiens) (UniProt O15520). The experiment in a line: compounds binding fibroblast growth factor 10 – biochemical, small-molecule microarray, 635 nm fluorescence, primary screen (AID 1102). Particulars: FGF10 binding, fluorescence 635 nm, higher = more signal.
Assay [6] has as its system glycogen synthase kinase-3 (GSK3A per assay name; protocol says GSK3B). The assay is described as follows: compounds binding glycogen synthase kinase-3 – biochemical, small-molecule microarray, 635 nm fluorescence, GSK3A, primary screen (AID 1103). Note: the record names both GSK3A and GSK3B. The settings on record: fluorescence 635 nm, higher = more signal.
Assay [7] concerns the target Epidermal growth factor receptor (Homo sapiens) (UniProt P00533). The assay is described as follows: compounds binding epidermal growth factor receptor – biochemical, small-molecule microarray, 635 nm fluorescence, primary screen (AID 1104).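 Note: score merges 667 nm emission intensity with spot signal to noise over triplicate slides.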 The settings on record: EGFR binding, higher = more signal.
Assay [8] concerns the target Follistatin-related protein 3 (Homo sapiens) (UniProt O95633). The experiment in a line: compounds binding follistatin-related protein 3 – biochemical, small-molecule microarray, 635 nm fluorescence, primary screen (AID 1105).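 Note: score merges emission near 667 nm and signal to noise per printed spot across three slides.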 The settings on record: FSTL3 binding, higher = more signal.
Assay [9] concerns the target Dickkopf-related protein 1 (Homo sapiens) (UniProt O94907). The assay is described as follows: small molecules binding DKK1 protein – biochemical, small-molecule microarray, 635 nm fluorescence scan, primary screen (AID 1106).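 Note: score merges emission near 667 nm with signal to noise over three replicate slides.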 The settings on record: higher = more signal.
Assay [10] concerns Inhibin beta A chain (activin A). The experiment in a line: small molecules binding activin A – biochemical, small-molecule microarray, 635 nm fluorescence scan, primary screen (AID 1107).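 Note: mouse activin A protein probed at 4.33 µg/mL on printed slides; score merges bound-protein fluorescence near 667 nm with spot signal-to-noise.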 Particulars: INHBA, higher = more signal.
The subject of assay [11] is Human papillomavirus type 1a protein E7 (residues 44-93). The assay is described as follows: small molecules binding HPV E7 44-93 – biochemical, small-molecule microarray, residues 44-93, 635 nm fluorescence, primary screen (AID 1108).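 Note: E7 fragment applied at 1 µg/mL in TBST for 1 h at 4 C; score combines spot fluorescence with its signal to noise ratio.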 Particulars: fluorescence 635 nm, higher = more signal.
Assay [12] is described as follows: hepatitis C replication reporter changes, two-sided – Huh7 cells, luciferase reporter, HCV replication inhibitor project, primary screen (AID 1109).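 Note: huh7 hepatoma cells harbouring a luciferase neomycin HCV replicon reporter; luciferase luminescence as measure of HCV replicon replication; test concentration not given here.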 Particulars: Huh7 HCV replicon luciferase reporter, 48 h; higher = more signal. For orientation: In a reporter assay the amount or activity of a reporter protein is the signal.
The target in assay [13] is Left-right determination factor 2 (Homo sapiens) (UniProt O00292). The experiment in a line: small molecules binding LEFTY2 protein – biochemical, small-molecule microarray, 635 nm fluorescence scan, primary screen (AID 1110). Particulars: higher = more signal.
Chain of Left-right determination factor 2 (Homo sapiens) (O00292 whole entry, looked up): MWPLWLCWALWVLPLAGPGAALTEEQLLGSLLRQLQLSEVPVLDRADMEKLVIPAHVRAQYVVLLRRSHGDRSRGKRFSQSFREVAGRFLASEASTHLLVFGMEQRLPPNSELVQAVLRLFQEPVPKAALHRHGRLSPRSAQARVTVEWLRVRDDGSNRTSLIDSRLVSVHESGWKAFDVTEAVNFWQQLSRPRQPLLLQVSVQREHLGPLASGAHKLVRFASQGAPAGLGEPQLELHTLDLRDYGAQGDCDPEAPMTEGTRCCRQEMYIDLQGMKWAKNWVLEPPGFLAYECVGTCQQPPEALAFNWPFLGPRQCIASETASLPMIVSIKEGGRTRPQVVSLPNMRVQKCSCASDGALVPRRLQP
Assay [14] concerns the target Calmodulin-1 (Homo sapiens) (UniProt P0DP23). The assay is described as follows: small molecules binding calmodulin-1 with EGTA – biochemical, small-molecule microarray, Cy5-labelled CALM1, profiling panel (AID 1111).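 Note: labelled calmodulin applied in Tris saline Tween buffer holding calcium plus EGTA and DTT.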 Particulars: Cy5-CALM1 binding fluorescence, higher = more signal.
Assay [15] has the same target. The experiment in a line: small molecules binding Ca-loaded calmodulin-1 – biochemical, small-molecule microarray, Cy5-labelled CALM1, plus calcium, artefact control for SMM control-protein annotation, profiling panel (AID 1112).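 Note: score merges spot fluorescence with signal to noise from triplicate slides.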 The settings on record: Cy5-CALM1 binding fluorescence, higher = more signal.
Assay [16] in a line: probe aWnt5a binding to arrayed compounds – biochemical, biotinylated probe, 635/667 nm fluorescence, primary screen (AID 1113).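 Note: score merges 667 nm fluorescence intensity with signal-to-noise per printed feature.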 Particulars: small-molecule microarray, higher = more signal.
The nature of assay [17]: probe aShh binding to arrayed compounds – biochemical, biotinylated probe, 635/667 nm fluorescence, primary screen (AID 1114).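 Note: probe is biotin-labelled aShh protein from a stem cell growth factor screen; measures binding of labelled protein to compounds printed on the slide; score merges feature fluorescence at 667 nm with signal-to-noise.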 Particulars: small-molecule microarray, higher = more signal.
Assay [18] is described as follows: probe aNog binding to arrayed compounds – biochemical, biotinylated probe, 635/667 nm fluorescence, primary screen (AID 1115).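 Note: probe is biotinylated aNog protein used at 0.15 µg/mL for 1 h at 4 C; z-score combines 667 nm fluorescence of each spot with its signal to noise.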 The settings on record: small-molecule microarray, higher = more signal.
The target of assay [19] is Torsin-1A-interacting protein 1 (Homo sapiens) (UniProt Q5JTV8). The experiment in a line: compound microarray binding of lysate hLAP1 – cell lysate, small-molecule microarray, COS7 lysate, 635/667 nm fluorescence, primary screen (AID 1116). Particulars: 635 nm fluorescence, higher = more signal.
Chain of Torsin-1A-interacting protein 1 (Homo sapiens) (Q5JTV8 whole entry, looked up): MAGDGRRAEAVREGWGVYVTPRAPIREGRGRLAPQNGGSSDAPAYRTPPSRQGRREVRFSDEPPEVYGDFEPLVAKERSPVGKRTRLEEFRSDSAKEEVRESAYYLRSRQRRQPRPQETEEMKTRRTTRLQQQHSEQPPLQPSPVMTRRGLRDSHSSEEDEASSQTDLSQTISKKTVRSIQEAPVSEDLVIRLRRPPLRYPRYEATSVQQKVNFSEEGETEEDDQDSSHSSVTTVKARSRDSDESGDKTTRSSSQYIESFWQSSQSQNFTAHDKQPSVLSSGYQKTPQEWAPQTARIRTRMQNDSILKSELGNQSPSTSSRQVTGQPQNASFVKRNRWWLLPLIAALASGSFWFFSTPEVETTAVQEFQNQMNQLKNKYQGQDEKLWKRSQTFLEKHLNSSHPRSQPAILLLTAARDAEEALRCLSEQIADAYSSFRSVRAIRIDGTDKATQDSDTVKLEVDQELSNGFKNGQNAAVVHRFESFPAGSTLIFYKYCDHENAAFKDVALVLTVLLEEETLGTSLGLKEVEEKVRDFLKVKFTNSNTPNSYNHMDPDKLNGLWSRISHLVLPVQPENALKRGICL
Assay [20] addresses Alpha-bungarotoxin (Bungarus multicinctus) (UniProt P60615). The experiment in a line: compounds binding labelled alpha-BTX control protein – biochemical, small-molecule microarray, Alexa647 label, 635/667 nm fluorescence, artefact control for SMM control protein annotation, profiling panel (AID 1117). The settings on record: alpha-BTX-A647 binding fluorescence, higher = more signal.

Chain of Dickkopf-related protein 1 (Homo sapiens) (O94907 whole entry, looked up): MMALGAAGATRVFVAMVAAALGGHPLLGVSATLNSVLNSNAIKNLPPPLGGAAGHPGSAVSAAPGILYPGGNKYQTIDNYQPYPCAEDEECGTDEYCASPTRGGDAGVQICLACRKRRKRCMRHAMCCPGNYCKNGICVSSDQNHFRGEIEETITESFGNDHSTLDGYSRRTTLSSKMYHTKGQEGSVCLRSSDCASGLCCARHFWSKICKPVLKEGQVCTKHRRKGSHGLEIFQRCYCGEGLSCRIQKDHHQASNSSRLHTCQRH
Chain of Epidermal growth factor receptor (Homo sapiens) (P00533 whole entry, looked up): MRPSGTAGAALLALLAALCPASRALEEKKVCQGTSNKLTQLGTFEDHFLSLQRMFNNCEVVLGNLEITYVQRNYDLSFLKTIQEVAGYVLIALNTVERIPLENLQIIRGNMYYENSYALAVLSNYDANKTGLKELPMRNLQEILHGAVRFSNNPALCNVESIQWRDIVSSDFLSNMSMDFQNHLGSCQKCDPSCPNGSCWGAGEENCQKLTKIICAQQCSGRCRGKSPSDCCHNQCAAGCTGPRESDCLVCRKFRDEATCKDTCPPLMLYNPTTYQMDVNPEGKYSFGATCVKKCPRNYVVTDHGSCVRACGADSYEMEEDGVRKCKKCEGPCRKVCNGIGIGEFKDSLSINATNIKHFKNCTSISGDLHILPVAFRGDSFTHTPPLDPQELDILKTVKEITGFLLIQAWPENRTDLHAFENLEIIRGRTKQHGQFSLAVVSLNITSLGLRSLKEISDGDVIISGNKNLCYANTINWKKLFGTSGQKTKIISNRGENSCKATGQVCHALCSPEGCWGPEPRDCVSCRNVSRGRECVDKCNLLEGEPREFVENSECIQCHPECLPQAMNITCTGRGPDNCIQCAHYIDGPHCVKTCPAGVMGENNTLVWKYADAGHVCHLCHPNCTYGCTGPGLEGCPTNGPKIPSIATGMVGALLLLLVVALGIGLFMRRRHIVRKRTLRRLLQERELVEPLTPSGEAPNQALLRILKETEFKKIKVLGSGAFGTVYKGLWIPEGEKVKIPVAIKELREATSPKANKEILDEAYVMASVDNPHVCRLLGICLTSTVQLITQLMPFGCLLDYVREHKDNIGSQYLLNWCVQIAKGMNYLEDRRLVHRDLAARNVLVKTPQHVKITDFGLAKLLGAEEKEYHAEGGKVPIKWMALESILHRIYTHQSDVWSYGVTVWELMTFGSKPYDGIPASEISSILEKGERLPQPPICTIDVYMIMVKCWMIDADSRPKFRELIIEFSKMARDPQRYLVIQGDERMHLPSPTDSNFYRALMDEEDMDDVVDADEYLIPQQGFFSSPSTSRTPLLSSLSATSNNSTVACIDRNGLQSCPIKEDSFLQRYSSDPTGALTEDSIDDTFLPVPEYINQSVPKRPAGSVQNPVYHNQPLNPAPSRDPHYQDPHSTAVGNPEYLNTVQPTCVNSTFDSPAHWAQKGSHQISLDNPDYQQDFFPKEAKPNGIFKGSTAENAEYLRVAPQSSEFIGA
Chain of Alpha-bungarotoxin (Bungarus multicinctus) (P60615 whole entry, looked up): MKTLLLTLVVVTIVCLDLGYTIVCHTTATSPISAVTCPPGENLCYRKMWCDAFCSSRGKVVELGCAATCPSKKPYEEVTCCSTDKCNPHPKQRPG
Chain of Follistatin-related protein 3 (Homo sapiens) (O95633 whole entry, looked up): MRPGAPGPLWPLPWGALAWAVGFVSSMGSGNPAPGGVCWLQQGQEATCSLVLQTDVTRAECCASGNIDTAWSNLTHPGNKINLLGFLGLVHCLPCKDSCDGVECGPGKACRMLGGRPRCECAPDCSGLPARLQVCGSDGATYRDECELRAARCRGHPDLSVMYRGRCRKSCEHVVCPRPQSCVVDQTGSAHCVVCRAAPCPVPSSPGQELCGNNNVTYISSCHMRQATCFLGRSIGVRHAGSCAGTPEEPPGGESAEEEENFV
Chain of Fibroblast growth factor 10 (Homo sapiens) (O15520 whole entry, looked up): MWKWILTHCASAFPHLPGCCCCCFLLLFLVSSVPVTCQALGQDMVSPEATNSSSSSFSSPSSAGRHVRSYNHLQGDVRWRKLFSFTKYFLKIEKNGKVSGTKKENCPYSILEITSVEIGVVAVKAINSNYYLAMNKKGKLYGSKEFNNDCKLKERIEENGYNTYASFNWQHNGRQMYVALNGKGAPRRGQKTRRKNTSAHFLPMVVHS

Take `CC(C)(C)OC(=O)CC[C@]1(C(N)=O)COC(c2ccc(OCCCO)cc2)=N1`: the composite z-score in [1] is 0.755; in assay [2], 1.59; in assay [3], 1.38; in assay [5], 1.34; in assay [6], 0.977; in [7], -0.395. Moreover, the composite z-score in assay [8] is 0.278; in assay [9] it was -0.385; in [10], 0.976; in assay [11], 0.0119; in assay [13], -0.471; in assay [14], 2.68. Also, the composite z-score in assay [15] stood at 1.42; in assay [16], 0.131; in assay [17] it was 0.591; in assay [18], 1.7; in assay [19], 2.08; in assay [20] it was 1.64. In addition, the figures for the z-score in [4] and in [12] were -0.337 (inactive) and -0.518, respectively.

`COc1ccc(O[C@H]2C=C[C@@H](c3ccccc3)O[C@@H]2COC(=O)N2CCCCC2)cc1`: the composite z-score in [1] was -0.0945; in assay [2], -0.173; in assay [3], -0.225; in [5], -0.398; in assay [6] it was -0.732; in assay [7], 0.0392. Besides, the composite z-score is -0.0999 in assay [8]; 0.0004 in assay [9]; 1.42 in assay [10]; -0.57 in assay [11]; -0.0284 in assay [13]; -0.781 in assay [14]. Moreover, the composite z-score was -1.33 in assay [15]; -0.0512 in [16]; -0.0146 in assay [17]; -0.267 in assay [18]; 0.323 in [19]; -0.195 in assay [20]. Also, the z-score in assay [4] is 0.757 (inactive); in assay [12], -1.34.

With `CCOC(=O)C1=CCC(c2cc3ccccc3[nH]2)NC1` (stereo not given), the composite z-score in assay [1] was 1.47; in assay [2] it was 1.1; in assay [3], 1.31; in [5], 0.0855; in assay [6] it was 0.233; in [7], 0.242. Moreover, the composite z-score in assay [8] is 0.0799; in assay [9], -0.494; in assay [10], 1.65; in assay [11], -0.192; in assay [13] it was 0.208; in [14] it was -0.219. The composite z-score was found to be 0.19 in assay [15]; 0.0438 in assay [16]; 0.204 in assay [17]; 0.562 in assay [18]; 0.97 in [19]; 0.864 in [20]. Also, the z-score was -1.02 (inactive) in assay [4] and -0.312 in assay [12].

Regarding `CCN1C(=O)[C@H]2[C@H]3[C@H](O)[C@H](O)CC(=NOCC=C(C)CCC=C(C)C)[C@H]3CC[C@H]2C1=O`, the composite z-score in assay [1] is 0.908; in [2], -0.338; in assay [3], -1.31; in assay [5] it was 1.13; in [6], 1.17; in assay [7] it was 1.18. The composite z-score is 1.43 in [8]; 1.74 in assay [9]; 1.1 in [10]; 0.614 in assay [11]; 1.01 in assay [13]; -1.01 in [14]. Besides, the composite z-score in [15] is -2.13; in [16], -0.0704; in assay [17] it was -0.0626; in assay [18], 0.161; in [19], 0.507; in assay [20], -0.476. Moreover, the z-score in assay [4] was 0.886 (inactive); in assay [12] it was -0.504.

As for `CCCC[C@H]1OB(O)C[C@H]2C1=C(C)C[C@H]1C(=O)N(C)C(=O)[C@H]12`, the composite z-score was 0.0529 in [1]; -0.0166 in assay [2]; -0.372 in [3]; 0.944 in [5]; 0.774 in assay [6]; 0.259 in assay [7]. Also, the composite z-score was 1.27 in assay [8]; 0.558 in assay [9]; 0.131 in assay [10]; 0.736 in [11]; 0.654 in [13]; -0.0405 in [14]. Moreover, the composite z-score in assay [15] was 0.06; in [16] it was -0.0462; in assay [17], -0.243; in [18], 0.322; in assay [19], -0.368; in [20], 0.27. For the same molecule, the z-score in assay [4] is 0.238 (inactive); in assay [12], -0.686.
